Bioassay records deposited in PubChem by National Center for Advancing Translational Sciences (NCATS).
Six1-Eya2 inh = qHTS Assay for Inhibitors of the Six1/Eya2 Interaction; Homeobox protein SIX1 (Homo sapiens) + Protein phosphatase EYA2 (Homo sapiens), …; AlphaScreen GST-Six1/His-Eya2 binding, biochemical; stronger effect = lower value; activity change, % (concentration not given with the values); 360,000 tested, 0.56% active; AID 651725, 2012; in the data active = activity change below about -65%; inconclusive = mostly about -30% to -63%; also: % is scaled to controls: 0 for no effect and ±100 for the full control effect
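AlphaScreen with GST-Six1 and His-Eya2 (5X mix: 250 nM and 500 nM), glutathione donor and nickel acceptor beads; buffer 50 mM Tris pH 8.0, 300 mM NaCl, 1 mM TCEP; 1 h at 37 C in the dark.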
HP1b chromo inh = HTS for Inhibitors of HP1-beta Chromodomain Interactions with Methylated Histone Tails. Chromobox protein homolog 1 (Homo sapiens), P83916. AlphaScreen HP1-beta / biotin-H3K9me3 peptide binding. Potency, µM (series often up to 114 µM), without a hit: at the top dose activity change, negative = inhibition, usual class: inhibitors. 390,000 tested, 0.56% active. AID 540317, 2011; also: potency is read from the fitted curve at half-maximal effect; nearly all actives have a fitted effect of over 70% in size
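HP1-beta protein (50 nM final) preincubated 30 min at room temperature with biotinylated H3(1-18)K9me3 peptide (50 nM) in PBS pH 7.4, 0.01% Tween-20, then compound added for 30 min. AlphaScreen streptavidin donor/nickel chelate acceptor beads (10 ug/mL final), 30 min dark, luminescence read.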
CtBP-E1A inh = qHTS Assay for Inhibitors of the CtBP/E1A Interaction | CtBP / adenovirus E1A interaction (AlphaScreen) | AlphaScreen GST-E1A/His-CtBP binding, 1536-well; stronger effect = lower value | activity change, % (no concentration beside the values) | 340,000 tested, 0.49% active | AID 651724, 2012; in the data active = activity change below about -65%; inconclusive = mostly about -30% to -63%; also: % is scaled to controls: 0 for no effect and ±100 for the full control effect
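Protein mix (5X: 125 nM each GST-E1A, His-CtBP) was incubated with pinned compound 2 h at 37 deg C in dark, in 50 mM Tris pH 8.0 buffer with 300 mM NaCl. Glutathione donor and nickel acceptor beads followed; AlphaScreen signal read after 1 h.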
BAZ2B inh = qHTS Assay for Inhibitors of BAZ2B; AlphaScreen BAZ2B-H3K14Ac peptide displacement; Potency, µM (doses to about 114 µM), inactives show top-dose activity change, negative = inhibition, hits mostly inhibitors; 360,000 tested, 4.4% active; AID 504333, 2011; Bromodomain adjacent to zinc finger domain protein 2B (Homo sapiens), Q9UIF8; also: potency is read from the fitted curve at half-maximal effect; % is scaled to controls: 0 for no effect and ±100 for the full control effect; nearly all actives have a fitted effect of over 60% in size
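Complex of BAZ2B and biotin-H3K14Ac (50 nM apiece) forms over 30 min at RT, then faces library compounds up to 110 uM for another 30 min; AlphaScreen beads added, 20 min dark incubation, luminescence read.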
JMJD2A Tudor inh = qHTS Assay for Inhibitors of JMJD2A-Tudor Domain. AlphaScreen JMJD2A-Tudor / H3K4me3 peptide binding. AID 504339, 2011. Lysine-specific demethylase 4A (Homo sapiens), O75164. Potency, µM (top dose mostly 114 µM), for the others: at the top dose activity change, negative = inhibition, hits mostly inhibitors. 390,000 tested, 4.4% active; also: potency is read from the fitted curve at half-maximal effect; % is scaled to controls: 0 for no effect and ±100 for the full control effect; nearly all actives have a fitted effect of over 50% in size
TDP1 block = qHTS Assay for Inhibitors of Tyrosyl-DNA Phosphodiesterase (TDP1); Tyrosyl-DNA phosphodiesterase 1 (Homo sapiens), Q9NUW8; recombinant TDP1, AlphaScreen DNA substrate cleavage; Potency, µM (titrated, usually from 130 µM), for inactives: at the top dose activity change, negative = inhibition, actives largely listed as inhibitors; 350,000 tested, 0.28% active; AID 485290, 2010; also: potency is read from the fitted curve at half-maximal effect; % is scaled to controls: 0 for no effect and ±100 for the full control effect; nearly all actives have a fitted effect of over 40% in size
Target sequence (Q9NUW8 whole entry, looked up): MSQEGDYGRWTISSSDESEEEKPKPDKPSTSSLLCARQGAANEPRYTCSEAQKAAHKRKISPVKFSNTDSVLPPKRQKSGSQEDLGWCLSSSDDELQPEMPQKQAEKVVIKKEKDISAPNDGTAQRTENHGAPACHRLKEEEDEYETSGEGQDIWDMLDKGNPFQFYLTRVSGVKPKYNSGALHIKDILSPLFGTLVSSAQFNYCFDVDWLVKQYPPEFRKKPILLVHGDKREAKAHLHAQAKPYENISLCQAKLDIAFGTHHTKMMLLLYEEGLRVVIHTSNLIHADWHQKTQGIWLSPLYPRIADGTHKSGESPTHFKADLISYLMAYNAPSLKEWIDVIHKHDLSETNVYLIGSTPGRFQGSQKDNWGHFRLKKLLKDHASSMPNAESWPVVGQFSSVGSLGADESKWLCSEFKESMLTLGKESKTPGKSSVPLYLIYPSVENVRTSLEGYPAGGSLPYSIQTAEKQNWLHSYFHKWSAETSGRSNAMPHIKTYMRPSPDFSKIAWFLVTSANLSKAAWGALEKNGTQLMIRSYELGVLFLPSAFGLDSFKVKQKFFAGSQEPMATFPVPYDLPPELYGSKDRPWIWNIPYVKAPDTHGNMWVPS
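Enzyme-compound mixtures sat 15 min at room temperature, followed by a 5 min reaction with 15 nM final substrate and 10 min with AlphaScreen beads. Recombinant human Tdp1 was used at 1 nM final.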
Starred values were filed as active, the others as inactive; ? = inconclusive; / = no result given; ! = not confirmed by another sample; [ ] = dose if it differs, or a comment. Rows were chosen to be rich in hits. Some 5.3% of all compounds tested hit in one or more screens of this group. Unless noted, calls follow the shape of the dose curve; as a rule, active = well fitted inhibition curve with a large enough effect; inconclusive = small, poorly fitted or top-dose-only effect; inactive = no such curve, though single readings can be large or run the other way.

SMILES	Six1-Eya2 inh	HP1b chromo inh	CtBP-E1A inh	BAZ2B inh	JMJD2A Tudor inh	TDP1 block
O=C(N/N=C/c1ccccn1)c1cc([N+](=O)[O-])cc([N+](=O)[O-])c1	?	20%	/	50µM*	56µM*	11%
N#Cc1nc(-c2cccs2)oc1N1CCN(Cc2ccccc2)CC1	?	?	4	25µM*	?	11%
Cc1ccc(CNC(=O)C(=O)NCC(c2cccnc2)N2CCN(c3ccc(F)cc3)CC2)cc1 (stereo not drawn)	/	32%	/	-38%	-5%	-4%
Cc1ccc(-c2ccc(/C=C/C(=O)c3ccccc3)o2)cc1	1	-6%	8	?	-20%	5%
COc1ccccc1CN1CCCC(CN(CCN(C)C)C(=O)C2CCCC2)C1 (stereo not drawn)	8	5%	-5	4%	-6%	/
CCOC(=O)c1c(C)[nH]c(C)c1S(=O)(=O)N1CCC(C(=O)Nc2ccc(F)cc2F)CC1	/	18%	/	?	-18%	-3%
Cc1cc(C)cc(NC(=O)CN(C)S(=O)(=O)c2ccc3[nH]c4c(c3c2)CCCC4)c1	/	8%	/	-35%	?	10%
CCCN(CCC)CCNC(=O)c1cc(Sc2ccc(Cl)cc2)nc2ccccc12	/	67%	/	27%	-11%	3%
Nc1ccccc1C#CCCCCO	1	27%	-4	-4%	-17%	7%
CC(C)(C)c1nnc(N/N=C/c2ccccc2O)n(N)c1=O	-91*	20%	-2	20µM*	22µM*	8%
COc1ccccc1/C=C1\SC(=S)N(CCC(=O)NNC(=O)c2ccccc2OC)C1=O	2	-9%	0	3%	-17%[57.1 µM]	2%
O=c1c(C=Nc2ccc(Cl)cc2)c[nH]n1-c1cccc(Cl)n1	0	18%	-7	-6%	25µM*	0%
CC(=O)Nc1ccc2nc(CN3CCC(CO)(CCc4ccccc4)CC3)ccc2c1	-9	10%	-4	-33%	32µM*	/
O=C1C(Cl)=C(NCCc2ccccc2)C(=O)c2ccccc21	-76*	?	-79*	/	0.79µM*	/
O=C(/C(=C/O)N=Nc1ccccc1Cl)c1ccccc1	-17	32µM*	/	13µM*	-26%[11.4 µM]	9%
O=C(CSc1ccccc1C(=O)O)NC1CCCCCC1	5	-24%	10	-3%	10µM*	8%
CC(=O)Oc1ccc2c(=O)c(Oc3ccccc3)coc2c1OC(C)=O	-8	-12%	-6	50µM*	?	/
Cc1cc(C)c(-c2cc([C@H](C)O/N=C3/[C@H]4OC4[C@@H](O)[C@H]4[C@H]3CCn3c(=O)n(-c5ccccc5)c(=O)n34)on2)c(C)c1 (stereo partly drawn)	/	/	/	/	/	-1%[21 µM]
Cc1sc2ncn(CC(=O)N3CCN(c4cccc(Cl)c4)CC3)c(=O)c2c1S(=O)(=O)N1CCC(C)CC1	/	25%	/	-10%	-20%	6%
COc1cnc(-c2ccccn2)nc1Sc1c(Cl)cccc1Cl	-9	19%	-21	-7%	-40%	3%
O=C(O)C1Cc2ccccc2CN1S(=O)(=O)c1ccc2ccccc2c1 (stereo not drawn)	-8	8%	-3	50µM*	50µM*	/
CCS(=O)(=O)C1=NN2C(=N)/C(=C\c3ccc(SCc4ccco4)o3)C(=O)N=C2S1	?	?	-9	50µM*	32µM*	-6%
Cn1c(NCCCO)nc2c1c(=O)n(Cc1cccc(F)c1)c(=O)n2C	/	4%	/	-13%	-7%	4%
O=C(CCCl)Nc1cccc2cccnc12	/	68%	/	/	79µM*	0%
Cc1ccc(CNC(=O)c2c(C)oc3ncnc(N4CCOCC4)c23)cc1	/	32%	/	10%[57.1 µM]	-5%	1%
SMILES	Six1-Eya2 inh	HP1b chromo inh	CtBP-E1A inh	BAZ2B inh	JMJD2A Tudor inh	TDP1 block
O=C(COc1ccccc1)NNC(=S)NC(=O)c1ccccc1	3	5%	1	/	18µM*	3%
CC(=O)Nc1ccc(Nc2ccc3c4c(cc(=O)n3C)-c3ccccc3C(=O)c24)cc1	?	-27%	?	?	-32%	9%
COc1ccc(-n2nc(C(=O)Nc3ccc4c(c3)OCO4)c3ccccc3c2=O)cc1	-10	12%	11	-31%	-20%	7%
CCOC(=O)c1cc(S(=O)(=O)Nc2ccccc2)[nH]n1	/	17%[57 µM]	/	79µM*	?	7%
O=C(Cn1c(=O)nc(-c2ccccc2)c2cc(Cl)ccc21)N1CCN(c2ccc(F)cc2)CC1	/	-8%	/	-14%	-20%	6%
COc1ccc2[nH]cc(S(=O)(=O)c3ccc(C)c(C)c3)c(=O)c2c1	/	24%	/	4%	-9%	9%
CC(=O)Nc1nc2n(n1)C(c1ccc(F)cc1)C=C(c1ccccc1)N2 (stereo not drawn)	-6	25%	-2	22µM*	?	12%
COc1cc(CNCc2cccs2)ccc1OCc1cccs1	1	17%	8	11%	-10%	6%
CN(C)/C=C/c1c([N+](=O)[O-])c2ccc(O)cc2n1-c1ccccc1	-11	-28%	-9	35µM*	?	8%
COc1cc(C2CC(=O)Oc3c(C(CCN4CCCC(C)C4)c4ccc(N(C)C)cc4)c(OC)cc(OC)c32)cc(OC)c1OC (stereo not drawn)	?	?	-22	35µM*	40µM*	19%
O=C(OCc1ccccc1F)c1cnc(Cl)c(Cl)c1	37	266%	46	315%	251%	89µM*
COc1ccc(-n2ccc(=O)c(C(=O)Nc3ccc(S(=O)(=O)Nc4nccs4)cc3)n2)cc1	16	-11%	0	?	56µM*	-14%
